Source: PubChem BioAssay AID977607 (Broad Institute, 2014)
Hit rate of the full screen: of about 1,500 compounds, about 460 (31%) were called active. Not shown: some 1% with an inconclusive outcome.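 The calls were made as follows: active = curve reaches 40% activation over neutral controls at an AC40 no higher than the top valid tested concentration; inconclusive = no clear call, values can overlap the other calls; inactive = signal moving opposite to the expected increase, and the rest.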 These entries were drawn from the full list. Results with a measured potency or affinity are listed apart.

assay: GLuc-reported insulin release enhancers, glucose-stimulated beta cells – cell-based, INS-1E, Gaussia luciferase, luminescence, cherry-pick, set 2, dose response (AID 977607); conditions: INS-1E GLuc insulin secretion reporter, 2-3 h, stronger effect = higher value; at 35 µM, 100% = signal doubled over neutral wells unless noted;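 also: 0% = median of the plate neutral control wells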

Max activation, inactive:
Cc1ccc(-c2cc(C(=O)Nc3nn[nH]n3)c3ccccc3n2)c(C)c1 -12.2% [at 1.2 µM, 100% = signal doubled over neutral wells]
Cc1ccc2c(c1)C=CC(C#N)N2C(=O)c1ccccc1 (stereo unspecified) 36.1%
O=C(COc1nncc2ccccc12)NCC(F)(F)F 25.7%
Cc1ccc(C(OCC(O)CNCc2ccc(F)cc2)c2ccccc2)cc1 (stereo unspecified) 97.1%
CCOC(=O)CN1C(=O)[C@]2(OCCC=C[C@H]2C)c2ccccc21 33.6%
C1CCN(CCCNC2C3CC4CC(C3)CC2C4)C1 (stereo unspecified) -11.8% [at 0.0016 µM, 100% = signal doubled over neutral wells]
CCc1nc2c(nnn2Cc2ccc(F)cc2)c(=O)[nH]1 -16% [at 0.42 µM, 100% = signal doubled over neutral wells]
COc1ccc(CC(=O)N2CCc3cc(OC)c(OC)cc3C2)cc1 20%
COc1ccc(-c2cc(-c3ccco3)[nH]c(=O)c2C#N)cc1OC -12.7% [at 3.8 µM, 100% = signal doubled over neutral wells]
O=C(Nc1nnc(CCS(=O)(=O)c2ccc3ccccc3c2)s1)c1cccs1 -24% [at 0.015 µM, 100% = signal doubled over neutral wells]
O=C(Nc1ccc(NC(=O)c2cccs2)cc1)c1ccc(Br)o1 -18.3% [at 0.135 µM, 100% = signal doubled over neutral wells]
CC1(C)N=C(c2ccccc2)C(c2ccccc2)=N1 33.2%
CCOC(=O)Cn1nc(-c2ccccc2)c(-c2ccccc2)nc1=O -19.8% [at 0.005 µM, 100% = signal doubled over neutral wells]
Cc1ccc(-n2cc(CNCCCn3ccnc3C)c(-c3ccc(F)cc3)n2)cc1 -12.6% [at 1.2 µM, 100% = signal doubled over neutral wells]
CCOC(=O)c1cc(-c2ccncc2)nc2c1c(C)nn2-c1ccccn1 -16.4% [at 0.005 µM, 100% = signal doubled over neutral wells]
CCOc1ncccc1C(=O)OCC(=O)NCCc1ccc(S(N)(=O)=O)cc1 -12.8% [at 0.046 µM, 100% = signal doubled over neutral wells]
COc1ccc(S(=O)(=O)N(C)c2ccc(C(=O)N3CCCC3)cc2)cc1OC -12.8% [at 3.8 µM, 100% = signal doubled over neutral wells]
O=C(O)c1ccc(S(=O)(=O)N2CCC3(CC2)CC(=O)c2ccccc2O3)cc1 -16.3% [at 1.2 µM, 100% = signal doubled over neutral wells]
CCCN1C[C@@H](C)[C@@H](OC)CN(C)C(=O)c2ccc(NC(=O)c3cccc(F)c3)cc2OC[C@H]1C -15.7% [at 0.005 µM, 100% = signal doubled over neutral wells]
O=C(Nc1cccc(Cl)c1)c1cnn2cccnc12 29.7%
CCc1nc2ccc(C(=O)NCCCN3CCCC3=O)cn2c1N(CCC(C)C)CCN(C)C -19.8% [at 0.42 µM, 100% = signal doubled over neutral wells]
CC(=O)c1cccc(-c2csc3ncnc(Sc4nnnn4C)c23)c1 -11.8% [at 0.005 µM, 100% = signal doubled over neutral wells]
CCN(CC)C(=O)C1(P(=O)(c2ccccc2)c2ccccc2)CCC1 -17.4% [at 0.42 µM, 100% = signal doubled over neutral wells]
O=C(c1ccco1)N(Cc1ccc(Cl)cc1)C1CCS(=O)(=O)C1 (stereo unspecified) 17.8%
CCn1nnnc1NCc1ccc(OCc2c(F)cccc2Cl)c(OC)c1 -22.7% [at 1.2 µM, 100% = signal doubled over neutral wells]
O=c1c(Cc2ccc(Cl)cc2Cl)c(O)ccn1CC(F)(F)F 17.3%
COc1ccc(CNC(=O)C2Cc3c(-c4ccccc4)ccnc3O2)cc1OC (stereo unspecified) -21.6% [at 11 µM, 100% = signal doubled over neutral wells]
C/C(Cl)=C\Cn1c(N2CCCC2)nc2c1c(=O)n(C)c(=O)n2C -30.4% [at 1.2 µM, 100% = signal doubled over neutral wells]
CCNc1nc(NCC)nc(N(C#N)C(C)C)n1 28.6% [at 11 µM, 100% = signal doubled over neutral wells]
Cc1nc2ccccc2c2nc(NC(=O)C(F)(F)F)nn12 -15.5% [at 11 µM, 100% = signal doubled over neutral wells]
CN(C)c1ccc(/C=N/NC(=O)c2ccccc2Cl)cc1 -9.59% [at 0.046 µM, 100% = signal doubled over neutral wells]
CC(C)Oc1ccc(Br)cc1C(=O)N/N=C/c1c[nH]c2ccccc12 -45.1%
NC(=O)c1ncn([C@@H]2O[C@H](C(=O)N[C@H](Cc3ccccc3)C(=O)O)[C@@H](O)[C@H]2O)n1 -32.5%
COc1ccc(N2CCN(C(c3cccs3)C(C)NC(=O)C(=O)N3CCOCC3)CC2)cc1 (stereo unspecified) -16.6% [at 3.8 µM, 100% = signal doubled over neutral wells]
Cc1ccc(CC2S/C(=N/c3ccccn3)NC2=O)cc1 (stereo unspecified) -16.1% [at 0.42 µM, 100% = signal doubled over neutral wells]
Cc1ccc(NC(=O)CC2S/C(=N/N=C/c3c[nH]c4ccccc34)NC2=O)cc1 (stereo unspecified) 19.8% [at 3.8 µM, 100% = signal doubled over neutral wells]
CCOC(=O)N1CCN(S(=O)(=O)N2CCCC(C(=O)NCc3cc(OC)ccc3OC)C2)CC1 (stereo unspecified) -20.8% [at 1.2 µM, 100% = signal doubled over neutral wells]
CC(=O)Nc1sc(C)c(C)c1C(=O)OCC(=O)Nc1cc(S(C)(=O)=O)ccc1Cl -22.2%
CCOC(=O)c1c(NC(=O)c2ccoc2C)sc(C(=O)N(C)C)c1C 12.6%
O=c1[nH]c(CN2CCN(c3ccc(O)cc3)CC2)nc2scc(-c3ccc(Cl)cc3)c12 -25.6%
CCOc1ccc(C(C)=O)cc1COC(=O)CN1C(=O)NC2(CCCC2)C1=O -28.5% [at 0.005 µM, 100% = signal doubled over neutral wells]
COc1ccc2ccc(=O)oc2c1CC=C(C)C -13.3% [at 0.015 µM, 100% = signal doubled over neutral wells]
CCOC(=O)Cn1c(=O)n(Cc2ccc(OC)cc2)c(=O)c2cccnc21 -22.7% [at 0.005 µM, 100% = signal doubled over neutral wells]
COc1ccc(CNC(=O)COC(=O)c2cc(C)nc3ccccc23)cc1 16.2%
CCOC(=O)c1oc2ccccc2c1NC(=O)c1ccco1 -17.8% [at 0.135 µM, 100% = signal doubled over neutral wells]
CCOC(=O)c1c(C)[nH]c(C(C)=NNC(=O)c2cccs2)c1C -42% [at 11 µM, 100% = signal doubled over neutral wells]
CNC(=O)C(=O)NCC1OCCCN1S(=O)(=O)c1ccc(F)cc1C (stereo unspecified) -17.8% [at 0.005 µM, 100% = signal doubled over neutral wells]
CC(C)NC(=O)C1(C)CCN1Cc1cccc(C#N)c1 (stereo unspecified) -13.6% [at 0.0016 µM, 100% = signal doubled over neutral wells]
Cc1cccc(C(=O)NC(=S)NNC(=O)COc2c(C)cccc2C)c1 -26.2% [at 11 µM, 100% = signal doubled over neutral wells]
COc1ccc(-c2cccc(C(=O)Nc3ccc(C)cc3)c2)cc1 26.8%
Cc1ccc(-n2nnnc2SCc2ccc(C(=O)O)cc2)cc1C -23.5% [at 3.8 µM, 100% = signal doubled over neutral wells]
N#Cc1sc2nc(C3CC3)cc(-c3ccccc3)c2c1N -14.8% [at 0.015 µM, 100% = signal doubled over neutral wells]
N#CC1=C(N)Oc2nc(-c3ccccc3)[nH]c2C1c1cccnc1 (stereo unspecified) -20.8% [at 0.005 µM, 100% = signal doubled over neutral wells]
O=C1CSC(c2cccc(O)c2)N1Cc1ccccc1 (stereo unspecified) -24.7% [at 0.005 µM, 100% = signal doubled over neutral wells]
C/C=C/c1ccc(OCCN2C(=O)NC(C)(C)C2=O)c(OC)c1 -11.4% [at 0.005 µM, 100% = signal doubled over neutral wells]
CCn1ccc(C(=O)Nc2ccccc2SC)n1 -10.4% [at 0.046 µM, 100% = signal doubled over neutral wells]
